Assay results: PubChem BioAssay (NCI)
Compounds without any hit were thinned out: in the full panel of roughly 83,000, 20% have a hit.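 The endpoint reported here, percent growth, reads 100 for growth as untreated, 0 for no net growth and -100 for all cells dead.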 Unmarked numbers belong to inactive results. The source made the active and inactive calls. Rule for the calls: active = growth percent below 10; inactive = the rest.

Experiments:
Test in all cases: NCI-60 one-dose screen, 48 h (100 = growth as untreated, 0 = no growth, -100 = all killed)
NCI-H23 lung = details: 10 µM unless noted
NCI-H322M lung = details: 10 µM unless noted
NCI-H460 lung = details: 10 µM unless noted
HOP-92 NSCLC = details: 10 µM unless noted
NCI-H522 lung = details: 10 µM
A549/ATCC NSCLC = details: 10 µM unless noted
786-0 renal = details: 10 µM unless noted
COLO 205 colon = details: 10 µM unless noted
NCI-H226 lung = details: 10 µM
HOP-62 NSCLC = details: 10 µM unless noted

O=c1oc2ccccc2cc1-c1csc(N=Nc2c(O)[nH]c3ccc(Br)cc23)n1
growth (NCI-H23 lung): 98.6% | growth (NCI-H322M lung): 102% | growth (NCI-H460 lung): 100% | growth (HOP-92 NSCLC): 123% | growth (NCI-H522 lung): 99.5% | growth (A549/ATCC NSCLC): 93.8% | growth (786-0 renal): 103%

COc1ccc(-c2cc(=O)oc3c4c(ccc23)OCN(Cc2ccc(F)cc2)C4)cc1
growth (NCI-H23 lung): 41.2% | growth (NCI-H322M lung): 75.9% | growth (NCI-H460 lung): 61.8% | growth (HOP-92 NSCLC): 47.8% | growth (A549/ATCC NSCLC): 69.6% | growth (786-0 renal): 65.7% | growth (COLO 205 colon): 64.2%

COc1cc2nc(N3CCC[C@H](NC4=CC(=O)c5ccccc5C4=O)C3)nc(N)c2cc1OC
growth (NCI-H226 lung): 107% | growth (NCI-H322M lung): -72.2% (active) | growth (HOP-62 NSCLC): 64% | growth (NCI-H460 lung): -65.7% (active) | growth (HOP-92 NSCLC): 75.8% | growth (NCI-H522 lung): 74.4% | growth (A549/ATCC NSCLC): -80.6% (active) | growth (786-0 renal): -92.7% (active) | growth (COLO 205 colon): -79.6% (active)

C[C@@H](Oc1cc(-c2cnn(C3CC4(CNC4)C3)c2)cnc1N)c1c(Cl)ccc(F)c1Cl
growth (NCI-H226 lung): 65.9% | growth (NCI-H322M lung): 72.1% | growth (HOP-62 NSCLC): 49.9% | growth (NCI-H460 lung): 15.9% | growth (HOP-92 NSCLC): 0.0528% (active) | growth (NCI-H522 lung): 69.1% | growth (A549/ATCC NSCLC): 19.6% | growth (786-0 renal): 53% | growth (COLO 205 colon): 5.17% (active)

CCC(C)[C@H]1O[C@]2(CC[C@@H]1C)C[C@@H]1C[C@@H](C/C=C(\C)[C@@H](OC3C[C@H](OC)C(O[C@H]4C[C@H](OC)[C@@H](O)[C@H](C)O4)[C@H](C)O3)[C@@H](C)/C=C/C=C3\CO[C@@H]4[C@H](O)C(C)=C[C@@H](C(=O)O1)[C@]34O)O2 (some centres undefined)
growth (NCI-H226 lung): 6.79% (active) | growth (NCI-H322M lung): 52.7% | growth (HOP-62 NSCLC): 29.5% | growth (NCI-H460 lung): 3.02% (active) | growth (HOP-92 NSCLC): -6.11% (active) | growth (NCI-H522 lung): 17.2% | growth (A549/ATCC NSCLC): 21.3% | growth (786-0 renal): -79.7% (active) | growth (COLO 205 colon): -41.6% (active)

C=CC(=O)N1CC2(CC(n3nc(-c4ccc(Oc5ccccc5)cc4)c4c(N)ncnc43)C2)C1
growth (NCI-H226 lung): 15.8% | growth (NCI-H322M lung): 31.1% | growth (HOP-62 NSCLC): 35.7% | growth (NCI-H460 lung): 40.5% | growth (HOP-92 NSCLC): 20% | growth (A549/ATCC NSCLC): 39.2% | growth (786-0 renal): 35.5%

Cc1nn(CC(=O)O)c2c1C(=O)CC(C)(C)C2
growth (NCI-H226 lung): 93.6% | growth (NCI-H322M lung): 115% | growth (HOP-62 NSCLC): 91.1% | growth (NCI-H460 lung): 107% | growth (HOP-92 NSCLC): 95.5% | growth (NCI-H522 lung): 96.7% | growth (A549/ATCC NSCLC): 102% | growth (786-0 renal): 89.8% | growth (COLO 205 colon): 117%

Cc1nc2cc(Nc3nc(Nc4ccc(F)cc4)nc(N4CCCC4)n3)ccc2n1Cc1ccccc1
growth (NCI-H226 lung): -17.1% (active) | growth (NCI-H322M lung): 21.4% | growth (HOP-62 NSCLC): -22.5% (active) | growth (NCI-H460 lung): -30.4% (active) | growth (HOP-92 NSCLC): -12.3% (active) | growth (NCI-H522 lung): -4.13% (active) | growth (A549/ATCC NSCLC): -0.672% (active) | growth (786-0 renal): -21.7% (active) | growth (COLO 205 colon): -72.6% (active)

COc1cc(/C=C/C(=O)C2=C(/C=C/c3ccc(O)c(OC)c3)NC(=O)NC2c2ccc(O)c(OC)c2)ccc1O (centres undefined)
growth (NCI-H226 lung): 91.8% | growth (NCI-H322M lung): 102% | growth (HOP-62 NSCLC): 123% | growth (NCI-H460 lung): 89.1% | growth (HOP-92 NSCLC): 88.9% | growth (A549/ATCC NSCLC): 78.9% | growth (786-0 renal): 100%

COc1cc(C(F)(F)F)ccc1-c1cc(-c2ccc(F)cc2)n[nH]1
growth (NCI-H226 lung): 81.1% | growth (NCI-H322M lung): 90.6% | growth (HOP-62 NSCLC): 97.8% | growth (NCI-H460 lung): 91.6% | growth (HOP-92 NSCLC): 96.1% | growth (A549/ATCC NSCLC): 64.9% | growth (786-0 renal): 99.9%

N#Cc1c(O)c2c(c(O)c1C#N)C(=O)c1ccccc1C2=O
growth (NCI-H226 lung): 87.8% | growth (NCI-H322M lung): 38.4% | growth (HOP-62 NSCLC): 59.8% | growth (NCI-H460 lung): 22.7% | growth (HOP-92 NSCLC): 88.5% | growth (NCI-H522 lung): -5.65% (active) | growth (A549/ATCC NSCLC): 27.3% | growth (786-0 renal): 90.9% | growth (COLO 205 colon): -4.03% (active)

O=C1c2cc(S(=O)(=O)O)ccc2C(=O)c2c1cccc2[N+](=O)[O-]
growth (NCI-H226 lung): 111% | growth (NCI-H322M lung): 111% | growth (HOP-62 NSCLC): 117% | growth (NCI-H460 lung): 115% | growth (HOP-92 NSCLC): 110% | growth (A549/ATCC NSCLC): 98.6% | growth (786-0 renal): 101% | growth (COLO 205 colon): 108%

O=C(COc1ccc(/C=C2\CSc3ccccc3C2=O)cc1)c1ccc(Cl)cc1
growth (NCI-H226 lung): 97.9% | growth (NCI-H322M lung): 111% | growth (HOP-62 NSCLC): 94.4% | growth (NCI-H460 lung): 115% | growth (HOP-92 NSCLC): 122% | growth (NCI-H522 lung): 99.4% | growth (A549/ATCC NSCLC): 101% | growth (786-0 renal): 105% | growth (COLO 205 colon): 103%

O=C(C[Si](CC(=O)c1cccc(C(F)(F)F)c1)CC(=O)c1cccc(C(F)(F)F)c1)c1cccc(C(F)(F)F)c1
growth (NCI-H226 lung): 82.9% | growth (NCI-H322M lung): 74.5% | growth (HOP-62 NSCLC): 95.6% | growth (NCI-H460 lung): 8.35% (active) | growth (HOP-92 NSCLC): -27.9% (active) | growth (NCI-H522 lung): 68.7% | growth (A549/ATCC NSCLC): 49% | growth (786-0 renal): 75.8% | growth (COLO 205 colon): 98.4%

C[C@@H](Oc1cc(-c2cnn(C3CC4(CCNCC4)C3)c2)cnc1N)c1c(F)ccc(Cl)c1Cl
growth (NCI-H226 lung): 65.5% | growth (NCI-H322M lung): 44.4% | growth (HOP-62 NSCLC): 28.4% | growth (NCI-H460 lung): -11.7% (active) | growth (HOP-92 NSCLC): -18.8% (active) | growth (NCI-H522 lung): -0.334% (active) | growth (A549/ATCC NSCLC): -14.4% (active) | growth (786-0 renal): -2.08% (active) | growth (COLO 205 colon): -8.9% (active)

Clc1ccc2c(N3CCN(c4ccnc(NC5CCCCC5)n4)CC3)ccnc2c1
growth (NCI-H226 lung): 80.7% | growth (NCI-H322M lung): 98.8% | growth (HOP-62 NSCLC): 51.7% | growth (NCI-H460 lung): 32% | growth (HOP-92 NSCLC): 40.6% | growth (NCI-H522 lung): 71.3% | growth (A549/ATCC NSCLC): 54.4% | growth (786-0 renal): 49.4% | growth (COLO 205 colon): -1.41% (active)

OC[C@@H](O)[C@@H](O)CO
growth (NCI-H226 lung): 98.6% | growth (NCI-H322M lung): 105% | growth (HOP-62 NSCLC): 126% | growth (NCI-H460 lung): 107% | growth (HOP-92 NSCLC): 101% | growth (NCI-H522 lung): 96.6% | growth (A549/ATCC NSCLC): 104% | growth (786-0 renal): 104% | growth (COLO 205 colon): 111%

COc1cccc(C2C3=C(COC3=O)N(CCO)c3cc4c(cc32)CCC4)c1 (centres undefined)
growth (NCI-H226 lung): 13.4% | growth (NCI-H322M lung): 30.3% | growth (HOP-62 NSCLC): 19.2% | growth (NCI-H460 lung): 1.42% (active) | growth (HOP-92 NSCLC): 48.2% | growth (NCI-H522 lung): -50.4% (active) | growth (A549/ATCC NSCLC): 12.1% | growth (786-0 renal): 0.563% (active) | growth (COLO 205 colon): -78.5% (active)

COc1cccc(C2C3=C(COC3=O)N(CCO)c3cc4c(cc32)OCO4)c1 (centres undefined)
growth (NCI-H226 lung): 51.6% | growth (NCI-H322M lung): 48.9% | growth (HOP-62 NSCLC): 30.4% | growth (NCI-H460 lung): 12.3% | growth (HOP-92 NSCLC): 65.7% | growth (A549/ATCC NSCLC): 25.9% | growth (786-0 renal): 18.5% | growth (COLO 205 colon): -27.1% (active)

C=CC(=O)N1CC2(CCC(n3nc(-c4ccc(Oc5ccccc5)cc4)c4c(N)ncnc43)CC2)C1
growth (NCI-H226 lung): -77.7% (active) | growth (NCI-H322M lung): 0.179% (active) | growth (HOP-62 NSCLC): -2.62% (active) | growth (NCI-H460 lung): -76.8% (active) | growth (HOP-92 NSCLC): -66.4% (active) | growth (A549/ATCC NSCLC): -78.7% (active) | growth (786-0 renal): -87.7% (active) | growth (COLO 205 colon): -11.6% (active)

Cn1cc(C(=O)NCCC(=N)N)cc1NC(=O)CN=C(N)N
growth (NCI-H226 lung): 90.7% | growth (NCI-H322M lung): 106% | growth (HOP-62 NSCLC): 85.9% | growth (NCI-H460 lung): 107% | growth (HOP-92 NSCLC): 89.5% | growth (A549/ATCC NSCLC): 99.2% | growth (786-0 renal): 85.4% | growth (COLO 205 colon): 103%

CCOC(=O)C(CC(c1ccccc1)N1CCCCC1)[N+](=O)[O-] (centres undefined)
growth (NCI-H226 lung): 82.9% | growth (NCI-H322M lung): 88.5% | growth (HOP-62 NSCLC): 86% | growth (NCI-H460 lung): 68% | growth (HOP-92 NSCLC): 78.4% | growth (NCI-H522 lung): 59.4% | growth (A549/ATCC NSCLC): 76.4% | growth (786-0 renal): 93.3% | growth (COLO 205 colon): 108%

COc1ccc(C(=O)COc2cccc(/C=C3\CSc4ccc(C)cc4C3=O)c2)cc1
growth (NCI-H226 lung): 77.7% | growth (NCI-H322M lung): 104% | growth (HOP-62 NSCLC): 104% | growth (NCI-H460 lung): 104% | growth (HOP-92 NSCLC): 98.5% | growth (NCI-H522 lung): 45.8% | growth (A549/ATCC NSCLC): 96% | growth (786-0 renal): 100% | growth (COLO 205 colon): 116%

C[C@@H](Oc1cc(-c2cnn(C3CC4(CCCNC4)C3)c2)cnc1N)c1c(Cl)ccc(F)c1Cl (some centres undefined)
growth (NCI-H226 lung): 58.8% | growth (NCI-H322M lung): 58.9% | growth (HOP-62 NSCLC): 54% | growth (NCI-H460 lung): 0.489% (active) | growth (HOP-92 NSCLC): -7.41% (active) | growth (NCI-H522 lung): 23.6% | growth (A549/ATCC NSCLC): 16.6% | growth (786-0 renal): 25.2% | growth (COLO 205 colon): -30.9% (active)

CN1CCc2c(Sc3ccc(C(=O)NO)cc3)c3ccccc3n2C1
growth (NCI-H226 lung): 62.1% | growth (NCI-H322M lung): 67.8% | growth (HOP-62 NSCLC): 66.8% | growth (NCI-H460 lung): 40.3% | growth (HOP-92 NSCLC): 52.6% | growth (A549/ATCC NSCLC): 52.1% | growth (786-0 renal): 75.3%
